# LYPLA2 counter: LYPLA2 inhibitors, primary screen, counter-screen for PME1 inhibitor project, biochemical, fluorescence polarization, FP-Rh probe ABPP; Acyl-protein thioesterase 2 (Homo sapiens), O95372; inhibition, % at 5.9 µM; recombinant LYPLA2; 320,000 compounds, 0.38% hits;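 active = inhibition above the screen-wide mean plus 3 SD, limit set per campaign, cut at about 26% in these data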;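 also: 0% = LYPLA2 with DMSO and 100% = wells lacking LYPLA2 enzyme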
# Target sequence (O95372 whole entry, looked up): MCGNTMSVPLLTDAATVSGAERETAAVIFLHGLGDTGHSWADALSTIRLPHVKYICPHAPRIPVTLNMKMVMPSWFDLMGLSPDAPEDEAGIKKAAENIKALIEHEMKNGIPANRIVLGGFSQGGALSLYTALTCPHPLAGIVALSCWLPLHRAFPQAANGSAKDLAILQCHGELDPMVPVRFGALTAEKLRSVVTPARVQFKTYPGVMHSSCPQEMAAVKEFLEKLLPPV
# Fam108B counter: mouse Fam108B serine hydrolase inhibitors, primary screen, counter-screen for RBBP9 inhibitor project, biochemical, fluorescence polarization. recombinant Fam108B, FP-Rh probe fluorescence polarization. inhibition, % at 9.51 µM. 300,000 compounds, 0.33% hits. AID 1947, 2009;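 active = inhibition above the screen mean inhibition plus 3 SD, computed separately per campaign, cut at about 18% in these data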;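 also: inhibitors lower polarization as less probe binds the enzyme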
# LYPLA1 inh: LYPLA1 inhibitors, primary screen, counter-screen for PME1 inhibitor project, biochemical, fluorescence polarization, FP-Rh probe ABPP; AID 2174, 2009; 320,000 compounds, 0.16% hits; recombinant LYPLA1; Acyl-protein thioesterase 1 (Homo sapiens), O75608; inhibition, % at 5.9 µM;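 active = inhibition above the mean of all tested compounds plus 3 SD, set per campaign, cut at about 14% in these data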;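 also: inhibitors block serine hydrolase probe labeling of LYPLA1 so polarization falls; 0% = enzyme with DMSO and 100% = wells lacking LYPLA1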
# Target sequence (O75608 whole entry, looked up): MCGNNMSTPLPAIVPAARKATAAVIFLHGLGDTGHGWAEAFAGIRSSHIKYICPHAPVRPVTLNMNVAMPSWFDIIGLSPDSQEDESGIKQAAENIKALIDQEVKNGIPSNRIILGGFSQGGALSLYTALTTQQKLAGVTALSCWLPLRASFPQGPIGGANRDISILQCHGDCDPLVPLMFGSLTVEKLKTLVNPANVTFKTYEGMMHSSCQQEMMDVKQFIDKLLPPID
# PME-1 primary: PME-1 inhibitors via competitive probe labeling, primary screen, biochemical, fluorescence polarization, FP-Rh probe, HTS; Protein phosphatase methylesterase 1 (Homo sapiens), Q9Y570; recombinant PME-1; inhibition, % at 5.9 µM; 320,000 compounds, 0.53% hits;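 active = inhibition above the campaign mean of all compounds plus 3 SD, cut at about 26% in these data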;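 also: competitive labeling of PME-1 active site by serine hydrolase directed probe; 0% = PME-1 with DMSO and 100% = wells lacking PME-1 enzyme; inhibitors block probe labeling so polarization falls and inhibition rises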
# PREPL inh: PREPL enzyme inhibitors, primary screen, biochemical, fluorescence polarization; inhibition, % at 5.96 µM; 320,000 compounds, 0.68% hits; Prolyl endopeptidase-like (Homo sapiens), Q4J6C6; recombinant PREPL, fluorescence polarization activity-based probe; in the data active = inhibition above about 43%;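 also: 0% = enzyme with DMSO and 100% = wells lacking enzyme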
# LYPLA2 conf: LYPLA2 inhibitors, retest, confirmation, counter-screen for PME1 inhibitor project, biochemical, fluorescence polarization, FP-Rh probe ABPP | shares compounds with LYPLA2 counter | recombinant LYPLA2 | inhibition, % at 5.9 µM | 1,100 compounds, 72% hits;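 active = mean inhibition across replicates above the hit cutoff set in the primary screen, cut at about 26% in these data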;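 also: blocked labeling of the enzyme by serine hydrolase FP-Rh probe lowers polarization; 0% = enzyme with DMSO and 100% = wells lacking LYPLA2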
# LYPLA2 gel ABPP: LYPLA2 inhibitors in proteome, late-stage follow-up, gel-based competitive ABPP, fluorescence, assay provider; shares compounds with LYPLA2 counter; rhLYPLA2 in mouse brain proteome, gel ABPP FP-Rh; inhibition, % at 20 µM; 150 compounds, 30% hits; AID 652029, 2013;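 active = inhibition of LYPLA2 enzyme probe labeling above about 50%, limit read from the data; inactive = inhibition below that limit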;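 also: loss of FP-Rh probe labeling of the LYPLA2 gel band measured as band density; 0% = DMSO only control band and 100% = blank gel background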
# Starred values were filed as active, the others as inactive; . = not tested or not shown. A selection: hits, their analogues and other compounds. The true share with any hit is near 1.3%.
SMILES,LYPLA2 counter,Fam108B counter,LYPLA1 inh,PME-1 primary,PREPL inh,LYPLA2 conf,others
O=C(CCC(=O)N1CCN(c2ccc(C(F)(F)F)cn2)CC1)c1cccs1,32*,.,4,4,-5,25,
COc1ccccc1CNC(=O)COC(=O)c1cc(=O)[nH]c2ccccc12,0,.,0,8,4,.,
CC(=O)Nc1cccc(-n2nnc(SCC(=O)N(C)c3ccccc3)n2)c1,34*,-1,-1,2,2,40*,
O=C(C1CCC(CNS(=O)(=O)c2cccs2)CC1)N1CCN(c2ccc(Cl)cc2)CC1 (stereo not drawn),36*,1,1,4,18,34*,
CN(Cc1nc(-c2cccnc2)no1)S(=O)(=O)c1ccc(Br)cc1,41*,5,-1,7,-17,31*,
Cc1cc(N2CCN(c3ccc(C(F)(F)F)cc3[N+](=O)[O-])CC2)c2ccccc2n1,29*,3,2,4,21,26*,
Cc1ncc([N+](=O)[O-])n1CC(=O)Nc1ccc(F)c(Cl)c1,34*,1,5,-9,9,61*,LYPLA2 gel ABPP=49
Cc1ccc(C(=O)N2CCN(c3ccc(NC(=O)c4cccnc4Cl)cc3)CC2)cc1,49*,1,5,-1,1,57*,LYPLA2 gel ABPP=38
COCCN(CC(=O)Nc1cccc(C)c1C)C(=O)c1oc2ccccc2c1C,.,.,.,.,3,.,
COc1ccc(-c2nnn(CC(=O)Nc3sc4c(c3C#N)CCCC4)n2)cc1,-6,0,-5,-15,16,.,
CN(Cc1ccccc1)C(=O)c1ccc(NC(=O)Cc2cccc(NC(=O)C3CCN(C(=O)C4CCCCC4)CC3)c2)cc1,-12,.,-7,-11,1,.,
CC(=O)c1ccc(S(=O)(=O)N2CCN(CCOc3ccc(Br)cc3)CC2)cc1,37*,.,3,1,5,37*,
CCOC(=O)N1CCN(C(=O)c2ccccc2NC(=O)COc2ccccc2)CC1,-3,-4,4,7,9,.,
CN(C(=O)c1ccc(NC(=O)Cc2cccc(NC(=O)C3CCN(C(=O)C4CCCC4)CC3)c2)cc1)C1CCCC1,32*,.,3,-2,-2,-5,
Cc1nc2ccc(NC(=O)CSc3ccccc3)cc2s1,.,.,.,.,-1,.,
CN1CCCN(Cc2nc(-c3cccc(C(F)(F)F)c3)no2)CC1,1,-3,1,3,10,.,
CCc1cc(C(=O)O)c(NC(=O)/C=C/c2ccc(OC)cc2)s1,7,2,5,-84,13,.,
CCS(=O)(=O)C1=NN2C(=N)/C(=C\c3ccc(OC(=O)c4ccco4)cc3)C(=O)N=C2S1,2,-4,1,-5,33,.,
COc1ccc(NC2CC(=O)N(c3cc([N+](=O)[O-])ccc3C)C2=O)cc1 (stereo not drawn),2,2,3,2,18,.,
O=C(CSc1nnc(-c2ccco2)o1)N1CCOCC1,2,1,2,-5,-7,.,
COc1ccc(NC(=O)CSc2nnc(C)c3ccccc23)cc1,32*,1,2,4,16,1,
COc1cc(OC)cc(C(=O)Nc2sc3c(c2C(N)=O)CCC3)c1,-1,1,-3,-4,-1,.,
Cc1c(C(=O)C(=O)N2CCCc3ccccc32)c2ccccc2n1C,0,-6,-1,2,-4,.,
Cc1cccc(Nc2c([N+](=O)[O-])cc(C(=O)N3CC(=O)Nc4ccccc43)cc2[N+](=O)[O-])c1,32*,5,-3,6,-47,38*,
COc1ccc(OC)c(Nc2c3c(nc4ccccc24)CCC3)c1,5,16,-1,8,18,.,
SMILES,LYPLA2 counter,Fam108B counter,LYPLA1 inh,PME-1 primary,PREPL inh,LYPLA2 conf,others
Cc1onc(-c2ccccc2Cl)c1C(=O)Nc1nnc(-c2ccc(F)cc2)s1,53*,-4,-3,-11,10,3,
N#Cc1nc(-c2ccco2)oc1N1CCN(c2ccccc2)CC1,26*,0,6,1,39,17,
Cn1c(SCC(=O)Nc2ccc3cn[nH]c3c2)nnc1-c1cccs1,29*,5,4,14,-40,-2,
NNC(=O)c1oc2nc(-c3ccccc3)cc(-c3ccccc3)c2c1N,32*,7,-1,5,6,9,
COc1ccc(OC)c(C(=O)NC(CC(N)=O)c2ccc(N3CCN(c4ccc(F)cc4)CC3)c([N+](=O)[O-])c2)c1 (stereo not drawn),1,2,-3,-6,24,.,
CN(CC(O)COc1ccccc1F)C1CCCCC1 (stereo not drawn),-2,8,2,-1,-3,.,
O=C(O/N=C/c1ccc2c(c1)OCO2)c1ccccc1Cl,26*,5,3,3,55*,14,
Cc1ncc([N+](=O)[O-])n1CC(=O)NC1CCCCCC1,28*,7,-4,3,0,33*,
COc1ccc(-c2cc(C(=O)OCC(=O)NC3CC3)c3ccccc3n2)cc1,-5,.,-6,0,6,.,
Cc1ccccc1COCCN1CCN(S(=O)(=O)c2ccccc2)CCC1=O,-7,7,1,7,21,.,
C/C(=N\NC(=O)c1cccc(S(=O)(=O)N2CCCC2)c1)c1ccc(OCC(=O)N(C)C)cc1,-6,-1,-2,1,22,.,
Cc1ccc(N=C2NC(=O)CC(C(=O)Nc3ccc4c(c3)OCO4)S2)cc1 (stereo not drawn),28*,-1,3,-6,5,13,
COC(=O)c1ccc(COc2ccccc2/C=C(\C#N)C(=O)Nc2c(C)cc(C)cc2C)cc1,-54,-46,-30,-57,-15,.,
Cc1cccc(NC(=O)CN2C(=O)S/C(=C\c3ccc(-c4cccc(C(=O)O)c4C)o3)C2=O)c1,29*,-1,3,-8,4,35*,

# High-throughput results (PubChem)
